# According to the supplement of paper PMC6555819:
# How the values were obtained:
# Test in all cases: PBM binding z-score (relative to random genomic background probes); higher = stronger binding; sequences stand for … in GC…GCGATTGACAGCGTAGAATGAAGG
# [1] = tested on: RARb homodimer (NR concentration 270 nM)
# Method in brief: (§1)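 Custom Agilent 4×180K protein-binding microarrays carried double-stranded probes, each with a 34-nt variable region. These regions held direct-repeat seeds, single-nucleotide variants, half-site ablations and random human genomic background sequences. Ligand-free nuclear receptor dimers were incubated on the arrays for 1 h, antibodies against each partner (one per run) detected binding, and scanned fluorescence was regression-normalized. Binding z-scores take the random background probes as reference.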
# [2] = tested on: RARg:RXRa (NR concentration 270 nM, RXRa partner concentration 90 nM)
# Method in brief: as §1
# [3] = tested on: RARg homodimer (NR concentration 270 nM)
# Method in brief: as §1
# [4] = tested on: RXRa DBDmut IVT, anti-RXR (DBD mutation: RXRa K156A/R161A, NR concentration 90 nM)
# Method in brief: as §1
# [5] = tested on: RXRa homodimer (NR concentration 180 nM)
# Method in brief: as §1
# [6] = tested on: THRa:RXRa (NR concentration 90 nM, RXRa partner concentration 90 nM)
# Method in brief: as §1
# [7] = tested on: THRa homodimer (NR concentration 90 nM)
# Method in brief: as §1
# [8] = tested on: VDR:RXRa (NR concentration 270 nM, RXRa partner concentration 90 nM)
# Method in brief: as §1
# [9] = tested on: VDR homodimer (NR concentration 270 nM)
# Method in brief: as §1
Sequence,PBM binding z-score [1],PBM binding z-score [2],PBM binding z-score [3],PBM binding z-score [4],PBM binding z-score [5],PBM binding z-score [6],PBM binding z-score [7],PBM binding z-score [8],PBM binding z-score [9]
CGTCCAAGGTCAGAGAGGTCAGTGACTGCCGAGT,5.15,6.31,6.93,3.54,5.25,4.26,2.58,7.27,5.42
TCTTGTAGATCAAAGGTCAAGAAAGCCGAAGCCT,4.47,5.63,5.37,0.913,7.17,3.42,0.378,4.14,0.514
ATATGTAGGTTACATCCGGGTCATTCTGGCTATG,2.67,3.21,1.93,1.51,3.1,3.63,2.37,3.69,2.5
ATATGTAGGTTTGGGTCATTCAGAAAGTAGGGAA,2.2,1.92,1.33,1.36,2.05,2.74,2.23,2.04,2.22
CCTAGCAGGCCACGGTCACTCAAGCATTTCGCTT,1.74,0.739,1.19,0.229,0.221,0.45,0.288,-0.261,-0.0513
CCTTACGGGTCAAGGTTATATCACGGGTGGTACG,3.52,4.98,4.79,0.822,5.52,3.11,0.96,3.49,1.54
ATATGTAGGCTAGGGTCATTCAGAAAGTAGGGAA,2.44,3.25,2.17,2,4.11,3.74,2.36,3.8,2.49
CGAACTAGGTCAGAACAGGACATTGAAGGATGAT,2.12,2.57,3.4,0.96,1.41,3.72,0.36,1.59,0.369
CGAACTAGCTCAAGGACAGTGAATCTCCGCACGC,0.214,-0.134,-0.141,0.392,-0.227,1.42,1.48,-0.322,0.226
ACTAGTTGGTCAGCTGGGGTCACACACAATTCGG,4.07,4.45,3.92,1.28,5.58,4.71,3.54,4.93,3.33
TCTAGTTGGTTACGGAGGTCACACACGACGGGTA,3.79,4.2,3.66,1.12,4.33,3.52,2.49,4.27,3.21
CCGCGTAGGTTACGAGGGGGCATTCAGTGCGAAT,2.04,3.34,2.15,1.51,2.28,3.95,0.24,5.31,2.58
CTATATAGGTTAAGGGGGTCATTCAGTTTGAAAG,3.8,5.72,4.34,2.61,6.69,4.18,1.99,7.71,6.17
CATACAGGGTCCGCTAGGCCAGAGTAGGGACGGC,-0.0807,-0.0159,0.424,-0.419,-0.247,-0.0805,-0.241,-0.537,-0.213
TAGCCTAGGTCAGATCGGGCGAGTATACGCTATA,2.27,2.7,3.68,-0.51,1.44,3.15,-0.0987,0.506,-0.405
TTACCAAGGTGAAAGGTCGTTGAGGCACGCCTTG,2.61,4.52,2.03,0.589,6.39,3.49,0.818,3.55,1.32
CGAACTAGGTCAAACGACAGTGAAAGGCGACGTA,2.49,4.21,4.7,1.76,3.32,2.29,0.23,1.43,0.347
CCTACTGGGCCAAGCTCATTGATCAGTCAAAGCA,-0.235,-0.314,-0.109,-0.384,-0.732,-0.704,-0.701,-0.667,-0.851
TCGAGTAGGTTACGGGGGTATTCAGGGATGAAGA,1.58,2.08,1.62,1.44,2.06,2.99,1.08,2.64,1.21
CTAACTAGGTCACCAGGACAGTGAAGAGGTTGGA,3.4,4.69,5.53,1.67,3.98,3.51,2.16,2.06,0.856
TCGAGTAGGTTACGGGGGCATTGAGGGATGAAGA,2.27,3.47,2.72,1.71,2.66,2.97,1.39,3.66,3.13
CGAACTACGTCAAAGGACAGTGAAAGGCGACGTA,0.995,0.411,0.951,-0.164,0.202,0.0886,-0.314,-0.443,-0.351
CGAACTAGGTAAAAGGACAGTGAAAGGCGACGTA,1.17,0.486,0.964,-0.478,0.114,0.444,-0.377,-0.189,-0.349
CTATGTAGGTTAAGGGGGGCATTCAGTTTGAAAG,2.88,3.52,2.84,2.58,2.76,3.12,2.39,6.21,4.81
CGTCCAAGGTCAGCAGGTCAGAGAAAGCGACGTG,4.32,6.59,6.67,2.55,5.72,3.92,2.42,3.98,1.83
CGAACTTGGTCACCAGGACAGTGAAGAGGTTGGA,1.06,0.959,1.47,-0.0208,0.727,1.63,0.644,0.809,-0.0725
